Bioassay records: PubChem, The Scripps Research Institute Molecular Screening Center
Sampled rows, rich in hits. Any-hit rate of the full collection: about 3.5%.
FBW7 act: human FBW7 E3 ligase activation, primary screen. Q969H0. AlphaScreen FBW7–phospho-cyclin E peptide binding, activator screen. normalized activity (activation), % at 26.1 µM. 650,000 compounds, 0.13% hits. AID 1259310; in the data active = normalized activity above about 1.9%;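 also: purified mutant Fbw7 with reduced substrate affinity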
GPR151 activ: activators of human GPR151 | 650,000 compounds, 1% hits | AID 1508602 | Q8TDV0 | PathHunter beta-arrestin GPR151 cells, luminescence | activation, % at 11.2 µM; in the data active = activation above about 4.9%;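 also: 0% = median of compound wells and 100% = cells with positive control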
MITF primary: blocks human microphthalmia-associated transcription factor | AlphaScreen MITF homodimerization, bead proximity signal | inhibition, % at 2.6 µM | 650,000 compounds, 0.91% hits | AID 1259374; in the data active = inhibition above about 50%;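 also: 0% = vehicle wells with protein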
TEAD-YAP inh: TEAD-YAP interaction inhibition. inhibition, % at 9.12 µM. HEK-TIYL cells, TEAD-Gal4/YAP UAS-luciferase luminescence. 640,000 compounds, 1.4% hits; in the data active = inhibition above about 32%;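 also: 0% = median of test compound wells and 100% = reference inhibitor wells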
* hit, by the source's call.

SMILES	FBW7 act	GPR151 activ	MITF primary	TEAD-YAP inh
COc1cc(Nc2nc(NCCc3ccc(O)cc3)c3[nH]cnc3n2)cc(OC)c1OC	-0.1	-0.3	-8.3	46.0*
Cc1ccc(C)n1-c1ccc(C(=O)O)c(C(=O)O)c1	-0.7	0.1	-31.1	1.3
CC(=O)Nc1ccc(NC(=O)c2ccccc2)c(C)c1	11.8*	1.9	1.0	3.7
COc1cc(/C=C(\C#N)C(=O)c2ccc(O)c(O)c2)cc(I)c1O	-0.2	-0.6	84.9*	-1.3
CCCOc1ccc(S(=O)(=O)Nc2c(F)cc(Br)cc2F)cc1OCCC	0.1	-1.4	5.2	8.9
Cc1ccc(CNC(=O)c2ccco2)cc1	-0.1	-0.9	14.0	5.2
Cc1nnc(NC(=O)CN2CCC(n3nnc4cc(C(F)(F)F)ccc43)CC2)s1	-0.2	2.7	-6.9	4.1
CCc1cccc2c1N=C/C2=C\c1c(O)n(Cc2ccco2)c(=O)[nH]c1=O	-0.6	0.7	58.1*	14.9
CCOC(=O)c1ccc(-n2c(C)cc(/C=N/Nc3ccccn3)c2C)cc1	-0.2	0.9	7.9	-23.6
COc1ccc(C(=O)Nc2ncc(Cc3ccc(C)cc3)s2)cc1OC	1.1	-0.8	9.9	39.1*
Cc1nc(NC(=S)NC(=O)c2ccccc2)sc1C(C)(C)C	-0.2	-0.2	-2.6	36.6*
Cc1cc(Nc2cc3ccccc3cc2O)n2ncnc2n1	-0.3	-1.0	-2.6	64.9*
N/C(=N\OC(=O)/C=C/c1ccc(Br)cc1)c1ccccn1	-0.2	-1.9	5.7	39.2*
OCC1CCCN1c1nc(NCc2cccnc2)c2ncn(-c3ccsc3)c2n1 (centres undefined)	-0.3	0.1	-6.3	54.4*
COc1cc(/C=N/Nc2ncnc3sc(C)c(C)c23)cc(OC)c1	0.2	-0.8	17.1	-27.5
O=[N+]([O-])c1ccc(Cc2nnc(-c3ccccc3Br)o2)cc1	-0.4	-1.7	1.3	32.2*
Cn1c2ccncc2c2cc([N+](=O)[O-])ccc21	-0.3	-1.6	14.2	76.4*
CCCOc1ccc2ccccc2c1/C=C1\SC(N)=NC1=O	-0.1	0.0	4.8	52.1*
NN1C(=O)/C(=C\c2ccco2)SC1=S	-0.2	-0.7	75.4*	1.6
CC(=O)N1C(NC2CCCCC2)CC(C)N1c1ccccc1 (centres undefined)	0.4	-1.8	13.0	8.6
Cc1ccc2cc(-c3nc4ccccc4[nH]3)c(=O)oc2c1	2.4*	-2.6	21.2	-18.7
CC(=O)Oc1ccccc1-c1nc2s/c(=C\c3ccc(F)cc3)c(=O)n2n1	0.0	2.2	3.0	-3.5
CN(C)S(=O)(=O)N1CCC(Oc2cccc(C(=O)NC3CCCCCC3)c2)CC1	0.0	-0.5	16.8	44.1*
Cc1ccc(S(=O)(=O)N(C)c2ccc(OCC(=O)Nc3ncn[nH]3)cc2)cc1	0.1	1.2	9.0	3.5
CCOC(=O)c1[nH]c2c(c1C)C(=O)CC(c1ccc(OCC)c(OC)c1)C2 (centres undefined)	0.0	-0.3	-9.4	6.2
SMILES	FBW7 act	GPR151 activ	MITF primary	TEAD-YAP inh
CCCN1CCN(C(=O)c2sc3ncn(CC(=O)N4CCOCC4)c(=O)c3c2C)CC1	0.1	-0.4	8.0	-5.8
O=C(O)c1ccc(/C=C2/NC(=O)N(c3ccc(Cl)cc3)C2=O)cc1	-0.1	0.7	-19.5	-6.8
CC(=O)c1ccc(NC(=O)CSc2ccc3nnc(-c4ccc(F)cc4)n3n2)cc1	0.0	-1.5	-3.4	8.2
COc1cccc(OCC(=O)Nc2cccc(-c3nnc(-c4ccccc4)o3)c2)c1	-0.1	-4.8	14.0	-27.9
Oc1cc2c(cc1O)C1c3ccc(O)c(O)c3OCC1(O)C2 (centres undefined)	-0.4	-2.4	115.6*	21.2
c1cncc(CNc2ncnc3nc(Nc4ccc5ncccc5c4)[nH]c23)c1	-0.2	-1.8	-2.6	37.7*
O=C(Nc1ccc(Br)cc1)c1ccc([N+](=O)[O-])o1	0.3	1.4	9.9	9.4
Cc1c(C(=O)OCCOC(C)C)[nH]c2c1C(=O)CC(c1ccccc1)C2 (centres undefined)	-0.2	0.7	10.6	48.1*
Cc1ccccc1OCC(=O)Nc1cccc(NC(=O)COc2ccccc2C)n1	0.2	-0.3	12.9	-4.0
O=C(O)c1cccc(-n2cccc2/C=C2/NC(=O)N(c3cccc(Cl)c3)C2=O)c1	0.0	0.3	20.8	4.7
S=c1[nH]ncn1/N=C/c1ccc(N2CCOCC2)cc1	1.3	-2.1	16.5	72.8*
COc1ccc(CCNc2nc(Nc3ccc4ncccc4c3)nc3nc[nH]c23)cc1	0.1	0.0	15.4	50.3*
CC(C)N(CCNc1nc(Nc2ccc(-n3ccnc3)cc2)nc2c1ncn2-c1ccsc1)C(C)C	0.0	1.5	14.6	51.1*
COc1ccccc1C(=O)Nc1ccc2nc(SCC(C)=O)sc2c1	0.0	0.9	5.6	-43.0
COc1cccc(/C=N\NC(=O)Cn2c(-c3nonc3N)nc3ccccc32)c1O	0.4	-0.9	12.1	28.5
Clc1ccc(CCNc2ncnc3c2cnn3-c2ccc(Cl)cc2)cc1	0.1	0.3	8.8	-0.1
COc1cc(CN2CCN(c3ccccn3)CC2)cc(Br)c1O	0.1	-0.9	41.9	6.2
O=C1NCCN(Cc2ccc(F)cc2)C1CC(=O)N1CCSCC1 (centres undefined)	0.3	0.1	6.7	8.5
COc1cc(C(=O)/C(=C/c2ccc(C)cc2)c2nc3ccccc3o2)cc(OC)c1OC	-0.1	-0.6	-11.4	4.6
O=C(Nc1ccc(-c2cccc(F)c2)cc1)C1CCCN(C(=O)c2cscn2)C1 (centres undefined)	0.2	-2.3	15.3	-33.2
CC(Nc1c(-c2ccccc2)c(=O)c1=O)c1ccccc1 (centres undefined)	-0.2	-2.0	-0.1	39.6*
COc1ccc(CSc2n[nH]c(C)n2)cc1	-0.2	0.0	7.1	64.3*
CC1CCCN(C2=NC(=O)/C(=C/c3ccc(O)cc3)S2)C1 (centres undefined)	0.1	-1.4	10.6	48.6*
COc1ccc(S(=O)(=O)Nc2ccc3c(c2)n(C)c(=O)n3C)cc1	0.0	0.6	-2.5	11.3
COc1ccccc1N1CCN(Cc2cccc(OC)c2OC)CC1	0.6	0.2	23.1	6.8
SMILES	FBW7 act	GPR151 activ	MITF primary	TEAD-YAP inh
COc1cccc(C(=O)NC(=S)Nc2ccccn2)c1	0.0	-2.0	3.1	36.2*
O=C(NC(c1ccccc1)c1ccccc1)c1ccccc1Br	0.1	0.5	13.1	-0.7
CS(=O)(=O)c1ccc(-c2ccc3c(c2)CC(CNC(=O)/C=C/c2cccnc2)O3)cc1 (centres undefined)	0.0	0.9	-1.4	38.9*
COc1cc(C(=O)N2CCN(Cc3cccc(Oc4ccccc4)c3)CC2)cc(OC)c1OC	-0.4	-0.3	28.7	6.0
Cc1ccc(/C=N/NC(=O)c2cc(C(C)C)[nH]n2)cc1	0.2	-0.3	-3.3	36.0*
COc1ccc(C(=O)[C@@H]2[C@@H](c3ccccc3F)C(C#N)(C#N)[C@H]3C=Cc4ccccc4N23)cc1	-0.1	0.4	-0.3	66.9*
Cc1ccc(SCCNC(=O)CCl)cc1	0.0	-0.2	-0.5	42.8*
